From PubChem BioAssay
Measured potencies and affinities stand elsewhere. Calls of active or inactive are those of the source. Cut-off not given; nearly all actives show IC50 up to about 0.91 µM.

The molecules below were run against Calcium-dependent protein kinase 4 (Plasmodium falciparum (isolate 3D7)) (UniProt Q8IBS5) (assay: PfCDPK4 kinase inhibitors, biochemical, TCAMS library (AID 1159588)). Conditions: recombinant PfCDPK4, Kinase-Glo ATP depletion luminescence.
Calcium-dependent protein kinase 4 (Plasmodium falciparum (isolate 3D7)), sequence (Q8IBS5 whole entry, looked up): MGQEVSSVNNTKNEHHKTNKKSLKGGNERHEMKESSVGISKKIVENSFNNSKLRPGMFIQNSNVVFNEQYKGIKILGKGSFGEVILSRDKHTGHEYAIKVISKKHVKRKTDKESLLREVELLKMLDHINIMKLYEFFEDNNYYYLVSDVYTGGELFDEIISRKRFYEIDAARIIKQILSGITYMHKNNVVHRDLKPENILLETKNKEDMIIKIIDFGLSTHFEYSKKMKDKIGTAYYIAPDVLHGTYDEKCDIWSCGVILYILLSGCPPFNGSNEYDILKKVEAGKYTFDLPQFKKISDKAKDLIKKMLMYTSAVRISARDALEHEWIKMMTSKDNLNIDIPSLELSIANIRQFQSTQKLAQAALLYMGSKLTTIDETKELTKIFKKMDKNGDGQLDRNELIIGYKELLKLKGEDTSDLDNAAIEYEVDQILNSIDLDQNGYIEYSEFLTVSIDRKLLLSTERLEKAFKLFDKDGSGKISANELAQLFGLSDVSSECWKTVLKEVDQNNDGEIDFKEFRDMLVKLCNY

outcome, inactive:
Cc1ccc(NC(=O)c2ccc(Cl)c(Cl)c2)cc1-c1ccc(C(=O)Nc2ccncc2)cc1
O=C(/C=C/c1ccc(C(F)(F)F)cc1)N1CCC(CCN2CCC(c3c[nH]c4ccccc34)CC2)CC1
O=C(/C=C/c1ccc(Cl)c(Cl)c1)NC1CCN(Cc2cccc(O)c2)CC1
Cc1cccc2[nH]c(-c3ccc(-c4cccc(NC(=O)Nc5ccsc5)c4)cc3)nc12
COc1ccc2nccc([C@@H](O)CN3CCC(NCc4ccc5c(c4)OCCO5)CC3)c2c1
CCN(c1ccc(F)cc1)S(=O)(=O)c1cc(Br)cc2c1N(C(=O)C1CC1)CC2
Cn1c(=N)n(CC(=O)N2CCc3ccc(Cl)cc3C2Cc2ccc(Cl)c(Cl)c2)c2ccccc21 (stereo not given)
COc1cc(C(=O)N2CCN(C(C)C)CC2)ccc1CN(C)CCCN1CCN(c2cccc(Cl)c2Cl)CC1
O=C(NCCc1ccccc1)N(Cc1ccc(-c2cccc(CN3CCNCC3)c2)cc1)C1CCN(Cc2ccccc2)CC1
Cc1cc(N2CCCC2)nc(Nc2ccc(NC(=O)c3ccccc3)cc2)n1
O=C(Cc1ccccc1)NC(CCN1CCC(O)(c2cccc(C(F)(F)F)c2)CC1)c1ccc(Cl)c(Cl)c1 (stereo not given)
Oc1ccc(CN2CC[C@@H](N3CCN(CCc4ccccc4)CC3)[C@H](O)C2)cc1Cl
Oc1c(C(Nc2nc3ccccc3s2)c2ccccc2)ccc2cccnc12 (stereo not given)
CN(C)C(CNC(=O)c1cc(-c2ccncc2)c(-c2ccc(NC(=O)Nc3cccc(Cl)c3)cc2)o1)c1ccccc1 (stereo not given)
COc1cc(NC(=O)c2sc(-c3ccc(Cl)cc3)cc2NC(=O)c2ccncc2)ccc1OCCN1CCCC1
Cc1cc(NN=Cc2ccccc2Cl)c2ccccc2n1
Cc1cc(NN=Cc2ccc([N+](=O)[O-])cc2)c2ccc(F)cc2n1
COc1ccc(C(=O)N2CCc3cc4nccc(N5CCN6CCC[C@H]6C5)c4cc32)cc1
O=C(Nc1cccc(-c2ccc(-c3nc4ccc(F)cc4[nH]3)cc2)c1)Nc1ccc(Cl)c(Cl)c1
Cc1ccc(Cn2ncc(NC3CCNCC3)c(Cl)c2=O)cc1NC(=O)Nc1ccc(-c2ccccc2)cc1
CCCCNS(=O)(=O)c1ccc(NC(=O)c2cc([N+](=O)[O-])ccc2Cl)cc1
CCNc1cc(C)nc(Nc2ccc(NC(=O)C3CCCC3)cc2)n1
COc1ccc(-n2nc(C(=O)NCCC3=CCCCC3)c3ccccc3c2=O)cc1
O=C(NCC1CCN(Cc2ccsc2)C1)c1cc(-c2cccc(C(F)(F)F)c2)cs1 (stereo not given)
COc1cc(NC(=O)/C=C/c2cccc3cc[nH]c23)ccc1OCCN(C(C)C)C(C)C
C=CCOC(=O)O[C@@H]1[C@@H](OC(=O)OCC=C)[C@@H](OC)O[C@H](COC(c2ccccc2)(c2ccccc2)c2ccccc2)[C@H]1OC(=O)OCC=C
O=C(Nc1cccnc1)c1cn(-c2ccccc2)nc1-c1cccs1
O=C(CN1CCCC1)Nc1cccc(C(=O)Nc2cccc(C(F)(F)F)c2)c1
O=S(=O)(Nc1cccc(CCN2CCC(N3CCCCC3)CC2)c1)c1cccc(C(F)(F)F)c1
Cc1cc(Cl)ccc1OC(C)C(=O)N1CCc2ccccc21 (stereo not given)
COc1cc2nc(N(C)Cc3cccc(I)c3)nc(N)c2cc1OC
O=C(Nc1cccc(OC2CCN(Cc3ccsc3)CC2)c1)c1ccc(C(F)(F)F)cc1
CC(C)CCN(Cc1cncn1Cc1ccccc1F)C(=O)c1cncc(-c2ccccc2)c1
Clc1nc2ccccn2c1C=Cc1ccc2ccccc2n1
COc1ccc(-c2cc(Nc3nc(-c4cccc(Cl)c4)nc4ccccc34)ccn2)cc1
COc1ccc(NC(=O)/C=C/c2ccccc2Cl)cc1OCCN1CCC(N2CCCC2)CC1
O=C(Nc1cccc(-c2cccc(-c3nc4ccccc4[nH]3)c2)c1)Nc1ccc(Cl)c(Cl)c1
CCNC(=O)c1ccc(-n2nc(C)cc2-c2ccccc2)cc1
CCN(CC)C(=NCCCCCCN=C(NC(N)=NCc1ccc(Cl)cc1)N(CC)CC)NC(N)=NCc1ccc(Cl)cc1
O=C(/C=C/c1ccc(Cl)c(Cl)c1)NCCCCCCN1CCCN(C(=O)Nc2cccc(Cl)c2)CC1
